Each sequence was assayed against DCPS (assay: pooled miR-30 sensor sort-seq; sequence = guide strand). Settings: shRNA.
In the case of TATTCCTGTAGTCATCTCCCGT, the sensor-assay potency score (higher = more potent) is reported as -0.287.
TAGTCATCTCCCGTCTCTCGGA showed a sensor-assay potency score (higher = more potent) of -0.952.
With TTCTGCAGGTGTTTCTCTGTGG the sensor-assay potency score (higher = more potent) was 0.117.
In the case of TTCTGCAGTCTGAAGCCGGAGA, the sensor-assay potency score (higher = more potent) is reported as -0.8.
With TACCATTTCCAACTCCTGCCTC the sensor-assay potency score (higher = more potent) was -0.586.
With TAGGAAAATGATTTTGTCCCGC the sensor-assay potency score (higher = more potent) was -0.432.
For TTTTAGAAAATTCACTTGGAGA, the sensor-assay potency score (higher = more potent) was -0.97.
TTATACACCCACTGGATGCTGA gave a sensor-assay potency score (higher = more potent) of -0.178.
For TTACATCATTCAGTTGTCTTGG, the sensor-assay potency score (higher = more potent) was 0.191.
TTGTCTTGGAGGGAACAAGTGA showed a sensor-assay potency score (higher = more potent) of -0.588.
TTCAATACTAGGAATAAGCCGG showed a sensor-assay potency score (higher = more potent) of -0.221.

The sequences below were run against DCST1 in the same assay as above. Settings: shRNA.
Sequence TAGGTCATTGTAGAGGAACAGG has a sensor-assay potency score (higher = more potent) of -1.31.
ATCGGTACTGCAGCTCTCCAGT was tested, and the sensor-assay potency score (higher = more potent) was -0.753.
TCTTCGTAGATGTTCATGGGGT gave a sensor-assay potency score (higher = more potent) of -0.405.
Work on TATCCCAGGACAAAGAGCCTGC yielded a sensor-assay potency score (higher = more potent) of -0.178.
With TAACAGGCAGAGACACACTAAC the sensor-assay potency score (higher = more potent) was -1.38.
TTGATCTGCAGCTCCACGGTGC was tested, and the sensor-assay potency score (higher = more potent) was -0.609.
With TTCTTTGCCCTCTTGTGCCATT the sensor-assay potency score (higher = more potent) was -1.23.
Work on TTGGGTACTAGTAGGAGGCTGG yielded a sensor-assay potency score (higher = more potent) of 0.466.
TTTGCTACTCAGCAGGTCCTTG showed a sensor-assay potency score (higher = more potent) of -0.773.
Sequence TTGTAGAGGAACAGGATCCGCT has a sensor-assay potency score (higher = more potent) of -0.486.
TACAAGAACATAATCTTCTGTT showed a sensor-assay potency score (higher = more potent) of 0.614.
For TTCTTCGTAGATGTTCATGGGG, the sensor-assay potency score (higher = more potent) was 0.19.

These sequences were tested against DCTN6 in the same assay as above. Settings: shRNA.
With TAAGAGTACATAAACACTGTGG the sensor-assay potency score (higher = more potent) was -0.0797.
In the case of TTAGGGTGGATCACTGTCCGAG, the sensor-assay potency score (higher = more potent) is reported as -0.692.
For TTAAGAGTACATAAACACTGTG, the sensor-assay potency score (higher = more potent) was -0.096.
Work on TAGGTTTTGGTTCTGGATCTTC yielded a sensor-assay potency score (higher = more potent) of -0.00342.
TTTCACTTTCTACACATACAAC gave a sensor-assay potency score (higher = more potent) of -1.58.
TAATTCTTGCTTTAGGGTGGAT gave a sensor-assay potency score (higher = more potent) of -0.47.
TTTCTACACATACAACTGCTCC gave a sensor-assay potency score (higher = more potent) of -0.672.
TTTAGGTTGCAACAAGCCCCAA was tested, and the sensor-assay potency score (higher = more potent) was -1.26.
In the case of TTTCATAGTCTTCTTTAGGTGG, the sensor-assay potency score (higher = more potent) is reported as -0.245.
TAGATCACCGTATTCTCAGGGA was tested, and the sensor-assay potency score (higher = more potent) was 0.157.
For TTTCATCAAGAAATCCAGCTGT, the sensor-assay potency score (higher = more potent) was 0.825.

The sequences below were run against DCX in the same assay as above. Settings: shRNA.
With TCAATTATTAGTATTTAGCTGA the sensor-assay potency score (higher = more potent) was 0.00518.
For ATTCTTGGTGTACTCCACCTTT, the sensor-assay potency score (higher = more potent) was -0.629.
With TATTCATCTTGTTTTCTCCTGG the sensor-assay potency score (higher = more potent) was 0.366.
TAACATAGAATATAAACTGAGA gave a sensor-assay potency score (higher = more potent) of -0.639.
TTTCATTTAAATCAACTCCGAT showed a sensor-assay potency score (higher = more potent) of -0.0704.
TAAATTAACACCTACAATCTGG was tested, and the sensor-assay potency score (higher = more potent) was -0.105.

Source: the OligoGym collection
Note: reference of the scale not given here.
